Test results published in PubChem BioAssay AID1233 (SRMLSC, 2008).
Entries with a potency or affinity are not part of this list. Unmarked numbers belong to inactive results.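 The calls were made as follows: active = a dose-response curve fit returns a half-maximal inhibitory concentration, extrapolated values included; inactive = the fit returns no such concentration.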

What follows are compounds tested against HMG-CoA reductase [Enterococcus faecalis] (UniProt Q9FD70) (assay: inhibitors of E. faecalis class II HMGR, confirmation, biochemical, Enterococcus faecalis (AID 1233;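 also: 0% = full reaction carrier wells and 100% = background wells lacking mevalonate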)). Conditions: purified E. faecalis HMGR, NADPH absorbance 340 nm kinetics; series mostly up to 100 µM; inhibition: at the top concentration.
With `CC(C)(C)c1ccc(C(=O)Nc2ccc(NC(=O)c3ccco3)cc2)cc1` the “inhibition” value was -4.08%. `Cc1ccc(NC(=O)C(=O)NCc2ccc(/C=N/NC(=O)c3c(C)nc4cc(C)ccn34)o2)cc1` was tested, and the “inhibition” value was -1.84%. With `O=c1oc2ccccc2c(O)c1C=Nc1cccnc1` the “inhibition” value was -2.21%. In the case of `COc1ccc(N=CC2=C(O)c3ccccc3C2=O)c(OC)c1`, the “inhibition” value is reported as -11.6%. `Cc1ccc(NC2=C(N3CCOCC3)C(=O)c3ccccc3C2=O)cc1` was tested, and the “inhibition” value was -1.54%. For `CC1CCCN(C(=O)C2CCN(CC(C)c3ccccc3)CC2)C1` (stereo not drawn), the “inhibition” value was -5.44%. In the case of `COC(=O)C1=C(C)NC(C)=C(C(=O)OC)C1C1CC=CCC1` (stereo not drawn), the “inhibition” value is reported as -1.61%. In the case of `Cc1cc2cccc(C)c2nc1SCC(=O)NNC(=O)c1ccco1`, the “inhibition” value is reported as -7.68%. In the case of `Cc1ccc(NC(=O)c2cc(S(=O)(=O)NCCC3=CCCCC3)ccc2F)cc1`, the “inhibition” value is reported as -1.4%. For `Clc1ccc2c(c1)C(c1cccs1)=NNC(c1cccnc1)=N2`, the “inhibition” value was -2.29%. With `CN(C=O)CP(=O)(O)CN1CCCCC1` the “inhibition” value was -2.44%. In the case of `CC(C)NC(=O)c1ccccc1NC(=O)C(C)Oc1ccccc1` (stereo not drawn), the “inhibition” value is reported as -3.55%. For `CCN(CC)CCCCCOc1ccccc1OC`, the “inhibition” value was -1.77%. `O=C1c2ccccc2C(=O)C1c1ccc2ccccc2n1` was tested, and the “inhibition” value was -0.79%. In the case of `O=C(COC(=O)Cc1c(Cl)cccc1Cl)NCCC1=CCCCC1`, the “inhibition” value is reported as -4.75%. In the case of `Cc1ccc(Cl)cc1NC(=O)COC(=O)C12CC3CC(CC(C3)C1)C2`, the “inhibition” value is reported as -5.2%. In the case of `CC(=O)Nc1ccc(C(=O)CSc2nnc(Cc3ccccc3)o2)cc1`, the “inhibition” value is reported as -5.67%. With `CCn1c(SCC(=O)N/N=C/c2ccc(C)o2)nnc1-c1ccccc1` the “inhibition” value was -0.02%. `C[C@H]1[C@H](C)CC[C@]2(C(=O)O)CC[C@]3(C)C(=CC[C@@H]4[C@@]5(C)C[C@@H](O)[C@H](O)C(C)(C)[C@@H]5CC[C@]43C)[C@H]12` was tested, and the “inhibition” value was -8.57%. With `Cc1ccc(/C=C/S(=O)(=O)NCC(=O)O)cc1` the “inhibition” value was 0.69%. For `Cc1ccc(S(=O)(=O)N2CCCCC2)cc1C(=O)N1CCN(c2ccccn2)CC1`, the “inhibition” value was -1.95%. In the case of `Cn1c(CO)cnc1SCc1ccc(F)cc1`, the “inhibition” value is reported as -3.85%. With `COc1ccc(Cn2c(=O)sc3ccccc3c2=O)cc1` the “inhibition” value was -4.26%. With `COc1ccc(-c2nc(CN3CCCCC3c3cccnc3)c(C)o2)c(F)c1` (stereo not drawn) the “inhibition” value was -8.15%. For `N#CC(c1ccc(Cl)cc1)c1nc2ccccc2nc1C(F)(F)F` (stereo not drawn), the “inhibition” value was -0.91%. For `COc1cc(C2CC(=O)N(CC(=O)NCC3CCCO3)c3ccccc3S2)cc(OC)c1OC` (stereo not drawn), the “inhibition” value was -0.73%. With `COCCNC(=O)C(c1ccccc1C)N(C(=O)Cn1nnc2ccccc21)c1cccnc1` (stereo not drawn) the “inhibition” value was -7.56%. In the case of `CCCNC(=O)c1cc2c(C(F)(F)F)nn(C)c2s1`, the “inhibition” value is reported as -1.54%. `Cc1cc(C)nc(NC(=O)CCCC(=O)O)c1` was tested, and the “inhibition” value was -1.66%. In the case of `O=C(N/N=C/c1ccc2c(c1)OCO2)c1ccc(NS(=O)(=O)c2cccs2)cc1`, the “inhibition” value is reported as -1.17%. In the case of `CCOC(=O)C1CCN(C(=O)CN(c2ccc3c(c2)OCCO3)S(C)(=O)=O)CC1`, the “inhibition” value is reported as -2.07%. With `O=C(CC(=O)NN=C1CCCCCC1)NCc1cccnc1` the “inhibition” value was -5.13%. `CCN(CC)c1ccc(/C=N/NS(=O)(=O)c2cccc([N+](=O)[O-])c2)cc1` was tested, and the “inhibition” value was 0.13%. `CCOC(=O)c1cc2c(ccn2C)n1CC(=O)N1CCN(c2cccc(C(F)(F)F)c2)CC1` was tested, and the “inhibition” value was -1.25%. In the case of `CC(C)[C@H](NC(N)=O)C(=O)Nc1cccc(S(=O)(=O)N2CCOCC2)c1`, the “inhibition” value is reported as 2.1%. For `Cn1c(=O)c(C(=O)CSc2ccccc2)c(N)n(Cc2ccccc2)c1=O`, the “inhibition” value was -1.18%. `CCOc1ccc(/C=N/NC(=O)CC(=O)Nc2ccc(Cl)c(Cl)c2)cc1` was tested, and the “inhibition” value was -0.69%. With `O=C(CSCc1ccc(Cl)cc1)NCC1CCCO1` (stereo not drawn) the “inhibition” value was 0.13%.
